Bioassay records: PubChem BioAssay, several laboratories
An excerpt weighted towards active compounds, which were near 13% of everything screened.
WT yeast gro inh: growth inhibition of WT yeast, mitochondrial fusion screen; 190,000 tested, 2.1% active; mitochondrial fusion phenotypic screen, WT strain; inhibition, % at 10 µM; AID 1362; in the data active = inhibition above about 58%; tested in S. cerevisiae
Lmaj promast: reduces viability of Leishmania major promastigotes. resazurin fluorescence viability. inhibition, % at 10 µM. 200,000 tested, 9% active. AID 1063; in the data active = inhibition above about 50%;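 also: promastigotes grown with compound for 44 hours at 28 °C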
RAM network inh: blocks the yeast RAM network; S. cerevisiae dse1pr::URA3 reporter, 5-FOA growth OD615, 2 d; analog-sensitive cbk1-as2 kinase mutant strain; inhibition, % at 50 µM; 190,000 tested, 1.8% active; AID 868;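 active = inhibition above a set limit, 3 SD over mean compound inhibition, cut at about 8.4% in these data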;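 also: inhibition rescues growth on 5-FOA so higher OD means more RAM inhibition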
CHOP inhibitor: CHOP inhibition in unfolded protein response; CHO-K1 CHOP-promoter luciferase, tunicamycin-induced, 15-18 h; inhibition, % at 10 µM; 220,000 tested, 3.8% active;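 active = compounds that reduced the stress-induced luciferase reporter signal by more than about 70% of percent inhibition, limit read from the data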
A number is an active result; – = inactive; · = not tested or not shown.

SMILES	WT yeast gro inh	Lmaj promast	RAM network inh	CHOP inhibitor
Cc1ccc(Nc2c(-c3ccccn3)nc3cccc(C)n23)cc1	–	101	–	94
COc1cc(NC(=O)c2ccc(COc3ccccc3Br)o2)cc(OC)c1OC	–	68	–	–
O=C(CN1CCN(CCOCCO)CC1)N1c2ccccc2Sc2ccc(Cl)cc21	–	–	–	–
CC(=O)Nc1ccc(NC(=O)c2ccc(C)c(S(=O)(=O)Nc3cccc(C)c3)c2)cc1	–	–	–	–
O=C(Oc1cccc2cccnc12)c1cccc(N2C(=O)C3C4CCC(C4)C3C2=O)c1 (stereo unspecified)	–	97	–	84
O=C(Nc1ccc(S(=O)(=O)Nc2ccccc2)cc1)C1COc2ccccc2O1 (stereo unspecified)	–	–	–	84.7
Clc1ccc(-c2nc(NCCCN3CCOCC3)c3ccccc3n2)cc1	·	·	·	–
CN1c2ccccc2C(C)(C)C12CC(c1ccc(Cl)c(S(=O)(=O)N3CCCC3)c1)=NO2 (stereo unspecified)	–	69.0	–	–
Cc1ccc(NC(=O)C2CC(=O)N(CCc3ccccc3)C2)c(C)c1 (stereo unspecified)	–	–	–	–
CC(C)CC(=O)O/N=C1\C(=O)N(Cc2ccc(Cl)cc2)c2ccc([N+](=O)[O-])cc21	–	–	8.4	90
O=C(COc1ccc(Nc2ccccc2)cc1)OCC(=O)N1CCCCC1	·	·	·	–
N#C/C(=C\c1ccc(Cl)cc1)c1nc(-c2ccco2)cs1	–	–	–	–
CC1(C)CC2CC(C)(CN2C(=O)COC(=O)CNC(=O)c2ccc(Cl)c(Cl)c2)C1 (stereo unspecified)	–	–	–	–
O=C(N/N=C/c1ccccn1)c1[nH]c2ccc([N+](=O)[O-])cc2c1-c1ccccc1	65	98	–	–
CCC(C)c1ccc(-c2cc(C(=O)OCC(=O)Nc3cc(C)on3)c3ccccc3n2)cc1 (stereo unspecified)	–	–	–	85
Cc1cc(C)n(-c2ncnc3ccccc23)n1	–	–	–	–
CNc1ccc(Br)cc(C(=O)/C=C/c2cccc(OC)c2)c1=O	–	57	–	–
CC(=O)Nc1ccc(S(=O)(=O)Nc2ccc(S(=O)(=O)N3CCCC3)cc2)cc1	–	–	–	–
CN(C)c1ccnc(Nc2ccc(O)cc2)c1C#N	–	–	–	–
CCCCSc1nnc(CCCCCNC(=O)OC(C)(C)C)o1	–	–	–	79
Cc1ccc(C(C(=O)NCc2ccccc2)N(Cc2cccs2)C(=O)c2ccc3c(c2)OCCO3)cc1 (stereo unspecified)	69	–	–	–
Cc1ccccc1CC1(CO)CCCN(Cc2c(C)nn(C)c2Cl)C1 (stereo unspecified)	–	–	–	–
O=C(Cc1ccc(Cl)c(Cl)c1)Nc1cccc(S(=O)(=O)N2CCOCC2)c1	–	55	–	–
O=C(COc1ccccc1)NC1CCN(Cc2ccccc2)CC1	–	86	–	–
Cc1noc(C)c1COc1ccc(C(=O)OCC(=O)NC2CCCCC2C)cc1 (stereo unspecified)	–	–	–	–
SMILES	WT yeast gro inh	Lmaj promast	RAM network inh	CHOP inhibitor
Cn1c(CN2CCCCC2)nc2cc(NC(=O)c3ccc(Cl)cc3)ccc21	70	–	–	–
O=S(=O)(NCc1c(Cl)cccc1Oc1ccccc1)c1ccc(F)cc1	·	·	·	–
CCOc1ccc(C(=O)NC(=S)Nc2ccccc2N2CCCCC2)cc1[N+](=O)[O-]	–	95	–	–
Cc1cc(NC(=O)CSc2nnc3ccccn23)no1	–	–	–	–
O=C(N/N=C/c1ccc([N+](=O)[O-])o1)c1cc2ccccc2o1	·	·	·	–
Cc1ccc(-n2ncc(N(C)C)c(Cl)c2=O)cc1	–	–	–	–
OCCN1CCN(C2Cc3cc(Cl)ccc3Sc3ccc(Cl)cc32)CC1 (stereo unspecified) (tested in a mixture with another compound)	–	55	–	75
O=C(Nc1nc2ccccc2[nH]1)c1cccs1	–	–	–	–
CSc1ncccc1C(=O)Nc1ccc(S(=O)(=O)NC2=NCCCCC2)cc1	–	–	–	–
Cc1ccc(NCc2nnc(SCC(N)=O)o2)c(C)c1	–	–	–	–
CCOc1cccc(-c2nnc(SCC(=O)Nc3cccc(OC)c3)n2N)c1	–	–	–	–
CCN(C(=O)CSc1ncccc1C(=O)OC(C)C)c1cccc(C)c1	–	–	–	–
O=c1c2cc(N3CCOCC3)ccc2[nH]c(=S)n1Cc1ccc(Cl)cc1	–	–	–	70
CCOC(=O)CC(=O)CSc1nc2c(sc(=S)n2-c2ccc(OCC)cc2)c(=O)[nH]1	–	–	8.7	–
COc1cccc(NC(=O)CSc2nc3c(c(-c4ccco4)c2C#N)CCCC3)c1	75.7	–	9.2	–
COC(=O)c1ccc(-n2nnnc2SCc2ccccc2OC)cc1	–	–	9.6	–
Cc1ccc(/C=C/c2nc3ccccc3c(=O)[nH]2)cc1	·	·	·	88
c1ccc(-c2nc(NCC3CCCO3)c3ccccc3n2)nc1 (stereo unspecified)	–	100	–	–
CC(C)CCN1CCN(Cc2ccc(N3CCNC3=O)cc2)CC1CCO (stereo unspecified)	–	–	–	–
COc1ccc(C(=O)C(C)N(C(=O)c2ccc(Cl)cc2Cl)N2C(=O)C3C4C=CC(C4)C3C2=O)cc1 (stereo unspecified)	–	90	–	–
Cc1ccc(NC(=S)N2CCN(C3CCCCC3)CC2)cc1	–	83.5	–	–
CCOc1ccc(-n2c(=O)c3c4c(sc3n(CC(=O)NCc3ccco3)c2=O)CCC4)cc1	–	–	–	70
COc1ccc(C(=O)c2c(C)c3ccccc3n2CC(O)CNC(C)C)cc1 (stereo unspecified)	–	96.7	–	–
COc1ccc(C(=O)NCc2ccc3c(c2)OCO3)cc1S(=O)(=O)N(C)Cc1ccccc1	–	–	9.6	–
CN1CCC2(CC1)N=C(c1ccc(F)cc1)C(=S)N2C(=O)c1ccccc1	–	–	–	–
SMILES	WT yeast gro inh	Lmaj promast	RAM network inh	CHOP inhibitor
CCN(CC)S(=O)(=O)c1cc(NS(=O)(=O)c2cccc(C(=O)O)c2)ccc1C	–	–	–	–
Cc1cccc(OCC(=O)Nc2ccc3nc(C)sc3c2)c1	59	–	–	–
Cc1cc(C)c(NC(=O)CSc2ccc(-c3cccnc3)nn2)c(C)c1	–	–	–	–
CCC(CC)C(=O)NCCCCc1ccccc1	–	–	–	–
O=C(COC(=O)C1CC(O)CN1C(=O)Oc1ccccc1)c1ccc(Br)cc1 (stereo unspecified)	–	–	–	–
COc1ccc(N2CCN(C(=O)Cn3cnc4c(cnn4-c4ccccc4)c3=O)CC2)cc1	–	–	–	–
Cc1ccc2c(c1)c(C)c(C)n2CC(O)Cn1nnc2ccccc21 (stereo unspecified)	–	–	–	83.7
Cn1c(N)c(C(=O)COC(=O)CC2CC3CCC2C3)c(=O)n(C)c1=O (stereo unspecified)	–	–	–	–
CC(=O)OCC(=O)N1N=C(c2ccc3ccccc3c2)CC1c1ccccc1 (stereo unspecified)	68.2	85.5	–	–
OCCNc1nc(Nc2ccccc2)nc2ccccc12	–	100	–	–
O=C(Nc1ncc(Cc2cccc([N+](=O)[O-])c2)s1)c1ccco1	–	–	–	–
COC(=O)c1sc(-c2cccs2)cc1NC(=O)/C=C/C(=O)O	·	·	·	–
Cc1ccc(-c2cc(C(F)F)n3ncc(C(=O)N4CCN(c5ccccn5)CC4)c3n2)cc1	–	100	–	–
COc1cccc(CN=c2c([N+](=O)[O-])nn(-c3ccccc3C)n2O)c1	–	–	–	–
Cc1ccc(NC(=O)C2CCCN2S(=O)(=O)c2ccc3c(c2)n(C)c(=O)c(=O)n3C)c(C)c1 (stereo unspecified)	·	·	·	–
